Measured values reported in the supplement of paper PMC10338343.

These sequences were tested on EfPiwi piRISC loaded with L1MC piRNA (26 nt) (assay: pre-steady-state target cleavage rate (min^-1); auxiliary factor: none (no Gtsf1); guide: L1MC piRNA 5'p-UAACUAAAUACUAUGCAAGCUGUAGG; MIWI and MILI are mouse PIWI proteins and EfPiwi is from a freshwater sponge; tags in brackets are library labels; higher = faster piRNA-guided slicing of the target).
In short: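 The method was Cleave-'n-Seq, in which uncleaved targets from a transcribed, DNA-blocked target RNA library were sequenced after exposure to active affinity-purified piRISC carrying one synthetic guide, with or without GTSF1 partner protein. Reactions contained 0.1 nM library, 1 nM piRISC and, where present, 500 nM GTSF1 in HEPES–potassium acetate buffer at 33 °C for 0–8 or 0–960 min. Reads were normalised to depth and to weakly complementary targets, three trials were pooled, and k3 was capped at 0.0001 min^-1. The pre-steady-state cleavage rate came from a burst-and-steady-state fit.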

pre-steady-state target cleavage rate, < 0.0001:
UCCUGGAUGUCGAACGUUAGUAUUUAUGUUA, UCCUGGAUGUCGAACGUUAGUUUAUAGUUA, UCCUGGAUGUCGAAGCAUAGGAUUUAGUUA, UCCUGGAUGUCCUUGCAUACUAUUUAGAUA, UCCUGGAUGUCGAACGUAUCUAUUUAUUUA, UCCUGGAUGUCGAUCCAUAGUAAUUAGUUA, UCCUGGAUGUCGAACGUUAGUAUUUAGAUUA, UCCUGGAUGUCGAACCUUAGUAUUUAGUUA, UCCUGGAUGUCGAACGUAAGUAUUUAUUA, UCCUGGAUGUCGAAGGAUAGUAUUUAGUUA, UCCUGGAUGUCGAACGUAUGUAUUUGAGUUA, UCCUGGAUGUCGAUGCAAGUAUUUAGUUA, UCCUGGAUGUCGAACGUUCGUAUUUAGUUA, UCCUGGAUGUCGAACGUAUGUGAUUUAGUUA, UCCUGGAUGUCGAACGUAUCUAUUUAAUUA, UCCUGGAUGUCGAACGUAUGUUAUUAGUUA, UCCUGGAUGUCGAUGCAUAGGAUUUAGUUA, UCCUGGAUGUCGAACGUAUCUAUUUGGUUA, UCCUGGAUGUCGAACGUAUCUGAUUUAGUUA, UCCUGGAUGUCGAAGCAUAGUAUUUUGAUA, UCCUGGAUGUCGAACGUUAGUUUUUUGUUA, UCCUGGAUGUCGAUGCAUAGAAAUUAGUUA, UCCUGGAUGUCGAAGCUUAGUAUUUAGUAA, UCCUGGAUGUCGUUGCAUGUAUUUAGUUA, UCCUGGAUGUCGAACCAUUGUAUUUAGUUA, UCCUGGAUGUGCUUGCAUACAUUUUAGUAA, UCCUGGAUGUCCUUGCAUUCAAUUUAGUAA, UCCUGGAUGUCGAUGCAUUGAAUUUAGUUA, UCCUGGAUGUCGAACGUAUCUAUUCAGUUA, UCCUGCUACAGCUUGCAAUCAUAAAUCAAA [g14:g25:cont:t1A], UCCUGGAUGUCGAACCAUAGUAUUUCAGUUA, UCCUGGAUGUCGAACGUAUGUAUUUAUUA, UCCUGGAUGUCGAACGUUAGUCAUUUAGUUA, UCCUGGAUGUCGAACGUAAGAUUUAGUUA, UCCUGGUACAGCUUGCAAUCAUAAAUCAAA [g14:g24:cont:t1A], UCCUGCUACAGCUUGCAUACAUAAAUCAAA [g12:g25:cont:t1A], UCCUGGAUGUCGAUGCAUAGAAUUUAGUAA, UCCUGGAUGUCGAUGCAUACUUUUUAGUUA, UCCUGGUACAGCUUGCAUAGUAUAUACUUA, UCCUGGAUGUCGAACGUAUGUAUUUAGUUU [g2:g11:cont:t1U]
